# Screening data: PubChem, Broad Institute
# The sample as a whole holds a higher share of hits than the screen did.
# Tgondii IFNg: T. gondii growth inhibition under IFN-gamma; Toxoplasma gondii growth in IFN-gamma-treated host cells; stronger effect = lower value; activity change, negative = inhibition, % (no concentration beside the values); actives 3.8% (n = 69,000); AID 1259416; in the data active means activity change below about -70%, passing the limit was not always enough;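 further: host cells are HeLa cells infected with Toxoplasma gondii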
# * hit, by the source's call; i = inactive; ! = a repeat was not active.
SMILES,Tgondii IFNg
CCn1c(CC2CCNCC2)nn(CC2CC(c3ccccc3)=NO2)c1=O (stereo not drawn),-3
Cc1ccc(-c2cc(NC3CCCC3)nc3[nH]ccc23)c(N)n1,-3
Cc1nc(-c2cccc(F)c2)sc1CCNC(=O)C(=O)Nc1ccc2c(c1)OCCO2,-34
CCC(C)SSc1ncc[nH]1 (stereo not drawn),12
Clc1ccc(CNc2nc(SCc3ccccc3Cl)nc3ccccc23)cc1,30
C=CCOC(=O)N1CCC2(CC1)CNC(=O)C2,0
N#C/C(=C\c1ccc(O)c(O)c1)C(=O)NC1CCC(CC2CCC(NC(=O)/C(C#N)=C/c3ccc(O)c(O)c3)CC2)CC1 (stereo not drawn),-80*
Cc1ccc(Nc2nc(C(=O)Nc3ccc(Cl)cc3)nc3ccccc23)cc1,44
O=C(NC1CCN(Cc2ccccc2)CC1)c1csc(-c2ccc(N3CCCC3)nc2)n1,-85*
COc1ccc(CNC(=O)Cn2ncc3c(N4CCC(C)CC4)ncnc32)cc1,-85*
COC(=O)c1ccc(-c2noc(CN3CCCN(c4ccccc4)CC3)n2)cc1,8
Cc1nnsc1CN(C)C(=O)C1=NNC(=O)CC1,-10
Cc1ccc2nc(CN(C)Cc3c(C)nn(C)c3Cl)[nH]c2c1,76
O=S(=O)(c1ccccc1)N1CCc2c([nH]c3ccccc23)C1c1ccc(F)c(F)c1 (stereo not drawn),-59
CCC(=O)Nc1ccc2c(c1)OC[C@H](C)N(Cc1ccccc1)C[C@H](C)[C@@H](OC)CN(C)C2=O,173
Cc1cnc(N2C[C@@H]3C[C@H](C(=O)N(C)C)[C@@H](C2)O3)nc1,5
Cc1nnsc1C(=O)N[C@@H](C)Cn1nnn(-c2ccccc2)c1=O,124
C[C@@H]1CCCCO[C@H](CN(C)Cc2ccncc2)[C@H](C)CN([C@@H](C)CO)C(=O)c2cc(NS(=O)(=O)c3ccc(Cl)cc3)ccc2O1,32
Clc1ccc2c(c1)N=C(N1CCNCC1)c1ccccc1N2,-58
O=C(c1ccccc1Br)N1CCc2c([nH]c3ccccc23)C1c1ccc(F)cc1 (stereo not drawn),47
O=C(COc1nc2ccccc2s1)N1c2ccccc2Sc2ccccc21,0
COc1ccc2c3c([nH]c2c1)[C@H](CO)N(Cc1ccccn1)CC31CN(Cc2cccc(F)c2)C1,63
FC(F)(F)c1cc(-c2ccc(-c3ccn[nH]3)o2)cc(C(F)(F)F)c1,-106*
COCCN1C(=O)N(Cc2ccccc2)C2(CCN(Cc3cnn(C)c3)CC2)C1=O,11
O=C(CCCn1cnc2ccccc2c1=O)N1CCCCC1CCO (stereo not drawn),-5
SMILES,Tgondii IFNg
Cn1cnc2c(-c3ccccc3)nc(C3CCN(S(=O)(=O)C4CC4)CC3)cc21,-6
Cc1cc(NC(=O)c2nc(-c3cccc(F)c3)n3c2CCCCC3)no1,236
CCN1CCN(Cc2ccc(NC(=O)CN3C(=O)CCc4cc(Br)ccc43)cc2)CC1,-92*
O=C(NCc1cccnc1-n1ccnc1)C(=O)NC1CCCC1,-4
CCN1c2cc(C)ccc2-n2cccc2C12CCN(S(=O)(=O)c1ccc(C(C)C)cc1)CC2,-28
CCn1cc(-c2cc(C(=O)Nc3ccc4nc(C)sc4c3)on2)c(C)n1,19
Cc1nnc(SCC(=O)Nc2c(C)cnn2Cc2ccccc2Cl)s1,-4
COc1cccc(-c2nc3c(s2)CN(S(=O)(=O)c2cccc(Cl)c2)CC3)c1,-36
CN1C[C@@H]2CC[C@H](CC1=O)N2C(=O)Cn1nc2ccccc2n1,0
COC[C@@H]1CC[C@@H]2[C@@H](CCN2C(=O)NCc2cccc(F)c2)O1,228
CN(C)C1COC2(CCN(S(=O)(=O)c3cn(C)cn3)CC2)C1 (stereo not drawn),185
COc1ccc([C@H]2C/C=C\C[C@@H](c3ccc4c(c3)OCO4)NC(=O)CCC(=O)N2)c(OC)c1,-52
OCC1CCN(Cc2cc3n(n2)CCCNC3)CC1,3
COCC1(C(=O)Nc2cccc(NC(=O)c3ccccc3OC)c2)CCC1,-2
COc1ccc(C2c3[nH]c4ccccc4c3CCN2C(=O)c2cccnc2)cc1 (stereo not drawn),256
O=C(Cn1c(=O)ccc2cc(S(=O)(=O)N3CCCC3)ccc21)NC1CCCc2ccccc21 (stereo not drawn),47
CCOc1cc2c(cc1OCC)C(c1ccccc1)N(c1ccc(C(=O)O)cc1)C(=O)C2 (stereo not drawn),-16
Cc1ccc(CN2CCCn3nnc(COCC4CC4)c3C2)s1,-26
Cc1cc(NCc2csc(-c3cnccn3)n2)nc(-c2cccnc2)n1,-8
Cn1ccc(-c2cc(C(=O)C3CC3)c3ccccn23)n1,215
O=C(CN1CCC2(CC1)N=C(c1ccc(F)cc1)C(=O)N2)Nc1ccccc1C(F)(F)F,17
C=CCNC(=O)N1CCC(Cc2nnc(SC)n2C)CC1,2
CC(=O)[C@]1(O)Cc2c(O)c3c(c(O)c2[C@@H](O[C@H]2C[C@H](N)[C@H](O)[C@H](C)O2)C1)C(=O)c1ccccc1C3=O,-67
COCC(=O)Nc1ccc2c(c1)OC[C@@H](C)N(C)C[C@@H](C)[C@@H](OC)CN(C)C2=O,-19
CCc1ccc(CNC(=O)c2c(O)c3cccnc3n(-c3cccc(F)c3)c2=O)cc1,39
SMILES,Tgondii IFNg
O=C(Cc1c[nH]c2ccccc12)Nc1cc(-c2ccccn2)no1,264
CC1CCN(c2ncnc3c2cnn3CC(=O)NCc2ccc(F)cc2)CC1,-95*
C=CC(=O)Nc1cccc(Nc2nc(Nc3ccc(Oc4ccnc(C(=O)NC)c4)cc3)ncc2F)c1,-78*
O=C(c1ccccc1-c1ncn[nH]1)N1CCC(CO)(Cc2ccccc2)CC1,13
CCC(=O)Nc1ccc(-c2ccc(OC)nc2)c(C)n1,85
O=c1[nH]c2cc(Cl)c(Cl)cc2[nH]c1=O,-72*
CCCCN(CCCC)C(=O)c1cc2cccnc2n(Cc2ccccc2F)c1=O,53
CN1Cc2c(C(=O)Nc3cccc(Cl)c3)ncn2-c2ccccc2S1(=O)=O,-7
COc1ccc(-c2nc(C)c(CCNC(=O)C(=O)Nc3ccccc3)s2)cc1,1
CC1(C)[C@@H](O)CC[C@]2(C)[C@H]3C(=O)C=C4[C@@H]5C[C@@](C)(C(=O)O)CC[C@]5(C)CC[C@@]4(C)[C@]3(C)CC[C@@H]12,10
Cc1ccc(CCNc2nc(-c3nnc(-c4ccccc4)o3)nc3ccccc23)cc1,-14
CCc1cnc(C)nc1N1CCC(O)(Cn2ccnc2)CC1,-3
COc1ccccc1-c1ccc2c(c1)[C@H]1[C@H](CCN1C(=O)C1CCC1)[C@@H](CO)N2,-76*
Cc1nc(-c2cccc(F)c2)sc1CCNC(=O)c1ccc(Cl)cc1,-4
C=CCc1c(C)nc(SC)nc1Nc1ccc(C(=O)O)cc1,-7
Cc1nc(-c2cccs2)sc1NC(=O)Nc1ccc(Cl)cc1,65
O=C(c1cccc(F)c1)N1CCn2nnc(COc3ccccn3)c2C1,-2
CC(C)CC(NS(=O)(=O)c1ccc2[nH]c(=O)ccc2c1)C(=O)Nc1ccc(F)c(Cl)c1 (stereo not drawn),35
COc1ccc(NC(=O)CN2CCC3(CC2)N=C(c2ccc(F)cc2)C(=O)N3)cc1Cl,-34
O=C(O)c1ccccc1Nc1cccc(C(F)(F)F)c1,-73*!
COc1ccc(-c2n[nH]c(=S)n2Cc2ccccc2)cc1,53
